Among the data in PubChem BioAssay (Tox21) are Potency and outcome values, retold here.

“And” between values parts separate entries of the source, which are not always exact repeats. Equal values may be shown once. Records with an inconclusive call do not appear. The source made the active and inactive calls. Unless noted, the call rests on the fitted dose curve; in most records, active means well fitted curve in the direction sought with a large enough effect in the repeat runs; inconclusive means weak or mixed curves; inactive means no such curve, though single readings can be large; an effect the other way counts as inactive or inconclusive.

Assay [1] in a line: qHTS assay for small molecules that induce genotoxicity in human embryonic kidney cells expressing luciferase-tagged ATAD5 (AID 651632). Further: nearly all actives have a fitted effect of over 15% in size. Further: potency means the concentration at half of the fitted maximal effect. The procedure, abridged: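 Reporter cells (HEK293T) express luciferase-tagged ATAD5, a protein that accumulates after DNA damage. Treat 16 hr at 37C/5% CO2, add Amplite, wait 30 min at RT, and read luminescence.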
In general terms: In qHTS, concentration-response curves come from the screen itself.

Assay [2] is described as follows: qHTS assay for small molecule agonists of the p53 signaling pathway - cell viability (AID 651633; calls by dose curve; further: series mostly up to about 83 µM; nearly all actives have a fitted effect of over 30% in size). The procedure, abridged: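 p53RE-bla cells were treated with compound for 16 hours at 37 C. Cytotoxicity was then measured as CellTiter-Glo luminescence after 30 min at room temperature.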
The nature of assay [3]: qHTS assay for small molecules that induce genotoxicity in human embryonic kidney cells expressing luciferase-tagged ATAD5 - cell viability (AID 651634; calls by dose curve; further: nearly all actives have a fitted effect of over 25% in size). The gist of the method:
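Seeding of 2,000 HEK293T ATAD5-luciferase cells per well preceded pin-tool compound transfer. Plates sat 15.5 hr at 37C under 5% CO2, then fluorescence was read after 30 min with CellTiter-Fluor.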

The nature of assay [4]: qHTS assay for small molecule disruptors of the mitochondrial membrane potential - cell viability (AID 720634; calls by dose curve;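 further: human HepG2 liver cancer cells; series mostly up to about 83 µM; nearly all actives have a fitted effect of over 20% in size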). The procedure, abridged: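 Measuring cytotoxicity alongside mitochondrial potential, the screen quantified ATP by luminescence in HepG2 cells after 1 hr compound incubation and a 30 min room-temperature CellTiter-Glo step.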
Assay [5] in a line: qHTS assay for small molecule disruptors of the mitochondrial membrane potential (AID 720635). Further: potency means the concentration at half of the fitted maximal effect. The procedure, abridged:
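HepG2 cells exposed to compound 1 hr at 37C, then Mito-MPS dye 30 min. Ratio read of aggregate (540/590 nm) versus monomer (490/535 nm) fluorescence.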

Assay [6] in a line: qHTS assay to test for compound auto fluorescence at 590 nm (red) in HepG2 cells (AID 720674). The gist of the method: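 Fluorescence at 590 nm emission following 540 nm excitation was recorded from HepG2 wells one hour after compound transfer, with DMSO-only wells as vehicle and Rose Bengal sodium equivalency as the scale.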
A short description of assay [7]: qHTS assay to test for compound auto fluorescence at 535 nm (green) in HepG2 cells (AID 720675).
A short description of assay [8]: qHTS assay to test for compound auto fluorescence at 460 nm (blue) in HEK293 cells (AID 720678). The procedure, abridged:
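Triamterene serves as the blue fluorophore standard. Compound signal at 405/460 nm is read in HEK293 wells (2,000 cells, 10% dialyzed FBS) after overnight treatment at 37C.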

The nature of assay [9]: qHTS assay to test for compound auto fluorescence at 590 nm (red) in HEK293 cells (AID 720679). The procedure, abridged:
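We plated HEK293 cells in 10% dialyzed FBS medium, let them adhere for 4-5 hr, then added 23 nL compound. Overnight at 37C and 5% CO2 preceded fluorescence measurement at 540/590nm.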

A short description of assay [10]: qHTS assay to test for compound auto fluorescence at 535 nm (green) in HEK293 cells (AID 720680).
A short description of assay [11]: qHTS assay to test for compound auto fluorescence at 460 nm (blue) in HEK293 cell free culture (AID 720681). The gist of the method: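 Compounds were added to cell-free DMEM with 10% FBS and fluorescence read directly. The blue channel used 405 nm excitation and 460 nm emission, with triamterene as the reference fluorophore.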
A short description of assay [12]: qHTS assay to test for compound auto fluorescence at 535 nm (green) in HEK293 cell free culture (AID 720682). The procedure, abridged:
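Read-out: 485/535 nm fluorescence intensity, calibrated against fluorescein. Medium only (DMEM + 10% FBS, no cells); test compound or DMSO vehicle added by pintool before plate reading.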

Assay [13] can be described thus: qHTS assay to test for compound auto fluorescence at 590 nm (red) in HEK293 cell free culture (AID 720683). The gist of the method: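 Cell-free wells of DMEM with 10% FBS received compound, and intrinsic fluorescence was read at excitation/emission 540/590 nm. Values expressed as equivalence to Rose Bengal sodium.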
A short description of assay [14]: qHTS assay to test for compound auto fluorescence at 590 nm (red) in HepG2 cell free culture (AID 720684). The procedure, abridged: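 Compound was pinned into wells holding MEM with 10% FBS and no cells, and red fluorescence was read at Ex/Em 540/590 nm. Signal is expressed as auto fluorescence equivalency relative to Rose Bengal sodium.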
The nature of assay [15]: qHTS assay to test for compound auto fluorescence at 460 nm (blue) in HepG2 cell free culture (AID 720685). The procedure, abridged: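 Compound (23 nL) or DMSO pinned into cell-free MEM with 10% FBS; blue fluorescence read at 405/460 nm excitation/emission, expressed as auto-fluorescence equivalency to triamterene.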
The nature of assay [16]: qHTS assay to test for compound auto fluorescence at 535 nm (green) in HepG2 cell free culture (AID 720686).
The nature of assay [17]: qHTS assay to test for compound auto fluorescence at 460 nm (blue) in HepG2 cells (AID 720687). The gist of the method:
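HepG2 cells in MEM with 10% FBS, attached overnight at 37 C, were exposed to compound or DMSO for 1 hr at 37 C, 5% CO2. Blue fluorescence was read at 405/460 nm, with triamterene as reference fluorophore.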

The target of assay [18] is Glucocorticoid receptor (Homo sapiens) (UniProt P04150). The assay can be described thus: qHTS assay to identify small molecule agonists of the glucocorticoid receptor (GR) signaling pathway (AID 720691; active means well fitted activation curve with a large enough effect in the signal ratio in the repeat runs, not every such curve was filed as active; the % refers to the signal ratio). The gist of the method:
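Reporter read-out: fluorescence intensity following 2 h room-temperature LiveBLAzer B/G FRET substrate loading. Prior step: GR-bla HeLa cells held 4 h, then treated 18 h at 37 C.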

Assay [19] has the same target. Nature of the assay: qHTS assay to identify small molecule antagonists of the glucocorticoid receptor (GR) signaling pathway (AID 720692; active means well fitted inhibition curve with a large enough effect in the signal ratio in the repeat runs, not every such curve was filed as active; the % refers to the signal ratio). The procedure, abridged:
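Dexamethasone (5 nM final) stimulated a stably integrated GRE-beta-lactamase reporter in HeLa cells during 18 h co-incubation with compounds; signal was quantified as fluorescence intensity of B/G FRET substrate after 2 h.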

A short description of assay [20]: qHTS assay for small molecule agonists of the p53 signaling pathway (AID 651631; calls by dose curve; further: nearly all actives have a fitted effect of over 15% in size). The gist of the method: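 HCT-116 cells carrying a stable p53 response element–beta-lactamase reporter were plated, rested 5 h at 37 °C, then exposed to compound in DMSO for 16 h at 37 °C; reporter activity was read as FRET substrate fluorescence after 2 h at room temperature.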

Chain of Glucocorticoid receptor (Homo sapiens) (P04150 whole entry, looked up): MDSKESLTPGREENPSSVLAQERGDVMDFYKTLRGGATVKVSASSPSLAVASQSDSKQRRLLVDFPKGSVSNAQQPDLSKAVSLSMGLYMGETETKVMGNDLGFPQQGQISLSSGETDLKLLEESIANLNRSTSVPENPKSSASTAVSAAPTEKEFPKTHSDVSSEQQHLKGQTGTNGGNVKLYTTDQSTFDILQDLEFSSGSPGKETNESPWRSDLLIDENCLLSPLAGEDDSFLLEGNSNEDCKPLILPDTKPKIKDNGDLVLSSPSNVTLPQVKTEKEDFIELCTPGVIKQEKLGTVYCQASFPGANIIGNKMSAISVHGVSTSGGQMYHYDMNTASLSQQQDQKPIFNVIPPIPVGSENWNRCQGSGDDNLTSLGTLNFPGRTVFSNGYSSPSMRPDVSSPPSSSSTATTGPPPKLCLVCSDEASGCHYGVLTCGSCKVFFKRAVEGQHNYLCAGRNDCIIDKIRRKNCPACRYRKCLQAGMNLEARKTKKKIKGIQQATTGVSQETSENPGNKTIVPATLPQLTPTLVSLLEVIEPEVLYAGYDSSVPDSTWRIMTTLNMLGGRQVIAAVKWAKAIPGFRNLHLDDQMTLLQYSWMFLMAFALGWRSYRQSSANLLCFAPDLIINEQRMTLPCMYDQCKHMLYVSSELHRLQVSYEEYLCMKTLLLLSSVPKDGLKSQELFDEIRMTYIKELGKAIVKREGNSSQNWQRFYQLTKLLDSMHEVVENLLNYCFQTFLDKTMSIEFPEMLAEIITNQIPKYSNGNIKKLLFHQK

For the compound `ClC(Cl)c1ccccc1`, the Potency result in [1], in assay [2], in [3], in assay [4], in [5] and in [19] was “inactive” each time. For the same compound, the call in assay [6], in assay [7], in [8], in assay [9], in [10] and in assay [11] was inactive. Further, the result in [12], in [13], in assay [14], in assay [15], in assay [16] and in assay [17] was inactive. Further, in [18], the outcome was inactive.

As to `CNc1cnn(-c2cccc(C(F)(F)F)c2)c(=O)c1Cl`, the Potency entry in assay [20], in assay [2], in assay [3], in [4], in [5] and in assay [19] was “inactive” each time. Moreover, the outcome in assay [6], in assay [7], in assay [8], in [9], in assay [10] and in assay [11] was inactive. The compound was classed as inactive in assay [12], in [14], in [15], in assay [16], in assay [17] and in assay [18].

Consider `Cc1cccc(N)c1`, for which the Potency entry in assay [1], in [2], in assay [3], in assay [4] and in [5] was “inactive” each time. Besides, the call in assay [6], in assay [7], in [8], in [9], in assay [10] and in assay [11] was inactive. The compound was classed as inactive in [12], in [13], in [14], in [15], in [16] and in [17].

Consider `CN(C)NC(=O)CCC(=O)O`, for which the Potency entry in assay [20], in assay [2], in assay [4] and in assay [5] was “inactive” in each case. For the same compound, the outcome in assay [6], in assay [7], in assay [8], in assay [9], in assay [10] and in assay [11] was inactive. Besides, the compound was called inactive in assay [12], in assay [13], in assay [14], in assay [15], in assay [16] and in [17].

Regarding `O=C(O)Cc1ccccc1`, the Potency result in [1], in assay [2], in [3], in assay [4] and in assay [5] was “inactive” throughout. Besides, the call in assay [6], in assay [7], in [8], in assay [9], in assay [10] and in assay [11] was inactive. Besides, the compound was classed as inactive in assay [12], in [14], in assay [15], in assay [16] and in assay [17].

For `CC(=O)/C=C/c1ccccc1`, the Potency result in [1], in assay [2], in assay [3], in assay [4], in assay [5] and in assay [19] was “inactive” each time. In addition, the call in assay [6], in assay [7], in assay [8], in assay [9], in assay [10] and in [11] was inactive. Besides, the compound was classed as inactive in assay [12], in assay [13], in assay [14], in assay [15], in [16] and in assay [17]. Moreover, the call in assay [18] was inactive.

In the case of `Nc1ccc(N)cc1`, the Potency in [1] is 29.8 µM (active); in assay [5], 841 nM (active) and 5.47 µM (active) and 3.86 µM (active). For the same compound, the Potency entry in [2], in assay [3] and in assay [4] was “inactive” in each case. Further, the call in assay [6], in assay [7], in assay [8], in assay [9], in [10] and in assay [11] was inactive. Further, the call in assay [12], in assay [14], in assay [15], in assay [16] and in [17] was inactive.

With `Cc1cccc(N)c1C`, the Potency result in assay [20], in assay [1], in assay [2], in assay [3], in assay [4] and in assay [19] was “inactive” in each case. Further, the result in [6], in [7], in assay [8], in assay [9], in assay [10] and in assay [11] was inactive. Further, the compound was called inactive in assay [12], in assay [14], in assay [15], in assay [16], in assay [17] and in assay [18].

For `OC[C@@H](O)[C@H]1O[C@@H]2O[C@H](C(Cl)(Cl)Cl)O[C@@H]2[C@H]1O`, the Potency entry in assay [1], in assay [3], in assay [4], in assay [5] and in assay [19] was “inactive” each time. For the same compound, the result in [6], in assay [7], in assay [8], in assay [9], in assay [10] and in [11] was inactive. Further, the result in assay [12], in assay [14], in assay [15], in assay [16], in assay [17] and in assay [18] was inactive.

Regarding `Nc1ncc([N+](=O)[O-])s1`, the Potency result in assay [20], in assay [1], in assay [2], in assay [3], in assay [4] and in assay [19] was “inactive” throughout. In addition, the result in [6], in [7], in [8], in [9], in assay [10] and in [11] was inactive. For the same compound, the compound was called inactive in assay [12], in assay [14], in assay [15], in assay [16], in assay [17] and in assay [18].

Regarding `COc1cc(-c2ccc(N)c(OC)c2)ccc1N`, the Potency entry in assay [20], in [1], in [2] and in assay [4] was “inactive” each time. Besides, the outcome in assay [6], in assay [7], in assay [8], in assay [9], in assay [10] and in assay [11] was inactive. Besides, the outcome in [12], in [14], in [15], in assay [16] and in [17] was inactive.

As for `C=CC(=O)OCC(CC)CCCC` (stereo not given), the Potency entry in [20], in [2], in [4], in [5] and in assay [19] was “inactive” each time. Also, the call in assay [6], in assay [7], in [8], in assay [9], in [10] and in assay [11] was inactive. The result in [12], in [14], in assay [15], in assay [16], in assay [17] and in assay [18] was inactive.

For `O=S(=O)(O)OOS(=O)(=O)O`, the Potency entry in assay [1], in [2] and in [3] was “inactive” throughout. The outcome in [6], in assay [7], in assay [8], in assay [9], in assay [10] and in assay [11] was inactive. In addition, the compound was called inactive in assay [12], in assay [13], in assay [14], in [15], in assay [16] and in assay [17].

In the case of `O=P1(NCCCl)OCCCN1CCCl` (stereo not given), the Potency result in assay [1], in assay [3], in assay [4], in assay [5] and in [19] was “inactive” throughout. For the same compound, the compound was called inactive in assay [6], in assay [7], in [8], in assay [9], in [10] and in assay [11]. Also, the compound was called inactive in assay [12], in assay [14], in [15], in assay [16], in [17] and in assay [18].

In the case of `C[C@H]1C(=O)O[C@@H]2CCN3CC=C(COC(=O)[C@](C)(O)[C@]1(C)O)[C@H]23`, the Potency result in assay [20], in [1], in assay [2], in assay [3] and in assay [19] was “inactive” each time. The compound was classed as inactive in assay [6], in [7], in assay [8], in [9], in assay [10] and in assay [11]. The compound was called inactive in [12], in assay [14], in assay [15], in assay [16], in [17] and in [18].
